Data: PubChem BioAssay (NCI)
About 79,000 compounds went through this panel and 15% of them were active in at least one assay; those are over-represented in the sample as a whole. Active and inactive are the calls of the source. No stated cut-off is given here; in the data, active means growth inhibition above about 70%; inactive means the rest.

What was measured:
[1] = NCI Yeast Anticancer Drug Screen. Data for the mec2-1 strain (AID 157); details: S. cerevisiae mec2-1 strain, stronger effect = higher value
In short: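 Using mec2-1 yeast: add compound, measure growth, express inhibition versus vehicle-treated cultures.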

[2] = NCI Yeast Anticancer Drug Screen. Data for the rad14 strain (AID 159);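 further: 0% = growth of vehicle-treated control cultures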; details: S. cerevisiae rad14 strain growth inhibition, stronger effect = higher value
In short: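 Here, inhibition of yeast growth was measured after compound exposure, using a strain with a genetic defect in DNA damage repair and vehicle-treated cultures as the reference.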

[3] = NCI Yeast Anticancer Drug Screen. Data for the sgs1 mgt1 strain (AID 161);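 further: 0% = growth of cultures given vehicle only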; details: S. cerevisiae sgs1 mgt1 strain, stronger effect = higher value
In short: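 This yeast growth screen uses a strain with defined DNA-repair lesions; compound-treated growth is compared with vehicle-treated growth.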

[4] = NCI Yeast Anticancer Drug Screen. Data for the CLN2oe strain (AID 163);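 further: 0% = growth of vehicle-only control cultures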; details: S. cerevisiae CLN2oe strain, stronger effect = higher value
In short: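 Whole-cell yeast growth assay. A strain engineered for altered cell-cycle control received compound, and inhibition relative to vehicle-treated cultures was recorded.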

[5] = NCI Yeast Anticancer Drug Screen. Data for the bub3 strain (AID 167); details: S. cerevisiae bub3 mutant strain, stronger effect = higher value
In short: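 Whole-cell yeast assay. The mutant strain was incubated with compounds, and growth inhibition was determined by comparison with vehicle-treated cells.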

[6] = NCI Yeast Anticancer Drug Screen. Data for the wt2 strain (AID 169);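 further: 0% = growth of vehicle-treated yeast cultures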; details: S. cerevisiae wt2 strain growth inhibition, stronger effect = higher value
In short: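 Treated yeast vs. vehicle-treated yeast: growth inhibition determined.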

[7] = NCI Yeast Anticancer Drug Screen. Data for the mlh1 strain (AID 171);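 further: 0% = growth of vehicle-treated control cultures of the same strain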; details: S. cerevisiae mlh1 strain growth inhibition, stronger effect = higher value
In short: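 A yeast strain with a defined genetic lesion serves as the test organism. Cultures receive compound or vehicle, and growth is measured.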

[8] = NCI Yeast Anticancer Drug Screen. Data for the sgs1 strain (AID 173);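 further: 0% = growth of vehicle-only control cultures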; details: S. cerevisiae sgs1 mutant, stronger effect = higher value
In short: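 A genetically defined yeast mutant is incubated with the test compound, and its growth is compared to that of the same strain given vehicle.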

[9] = NCI Yeast Anticancer Drug Screen. Data for the mlh1 rad18 strain (AID 175); details: S. cerevisiae mlh1 rad18 strain growth inhibition, stronger effect = higher value
In short: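 Steps: expose repair-defective yeast to compound; measure growth; express inhibition against vehicle-treated controls.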

[10] = NCI Yeast Anticancer Drug Screen. Data for the rad18 strain (AID 177); details: S. cerevisiae rad18 mutant growth inhibition, stronger effect = higher value
In short: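 Measured value is growth inhibition of a yeast strain bearing a DNA repair alteration, referenced to vehicle-treated cells.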

[11] = NCI Yeast Anticancer Drug Screen. Data for the wt1 strain (AID 149);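 further: 0% = growth of vehicle-treated wt1 cultures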; details: S. cerevisiae wt1 strain (SPY 50644) growth inhibition, stronger effect = higher value
In short: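 Measured: growth of wt1 yeast under compound versus vehicle treatment, reported as inhibition.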

[12] = NCI Yeast Anticancer Drug Screen. Data for the rad50EPP+ strain (AID 151);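 further: 0% = growth of vehicle-treated control cultures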; details: S. cerevisiae rad50 mutant strain, stronger effect = higher value
In short: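 Read-out is yeast growth inhibition relative to vehicle; cells used were the rad50EPP+ strain.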

[13] = NCI Yeast Anticancer Drug Screen. Data for the mgt1 strain (AID 153); details: S. cerevisiae mgt1 mutant growth inhibition, stronger effect = higher value
In short: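 Measured: inhibition of mgt1 yeast growth by compound, normalized to vehicle-treated cultures.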

[14] = NCI Yeast Anticancer Drug Screen. Data for the rad50 strain (AID 155);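 further: 0% = growth of vehicle-only cultures of the same strain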; details: S. cerevisiae rad50 strain growth inhibition, stronger effect = higher value
In short: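 Growth of the mutant yeast was measured after compound exposure and referenced to vehicle-treated cultures.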

[15] = NCI Yeast Anticancer Drug Screen. Data for the cln2 rad14 strain (AID 165);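 further: 0% = growth equal to vehicle treated cultures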; details: S. cerevisiae cln2 rad14 strain, stronger effect = higher value
In short: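 Yeast strain cln2 rad14, bearing defects in cell cycle control and DNA repair, serves as the test system; values reflect growth inhibition compared with vehicle.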

[16] = at 5.0 µM (retest, dose inferred, filed as 0.5)
[17] = at 50.0 µM (retest, dose inferred, filed as 5.0)

Measured: growth inhibition

Cc1ccc(N(C=O)c2c([N+](=O)[O-])cc([N+](=O)[O-])c3c2=[N+]([O-])CN=3)cc1
inactive: [2]; at 1.2 µM -15% | [2]; at 3.7 µM 1% | [2]; at 11.0 µM 30% | [3]; [16] 12% | [3]; at 50.0 µM 58.8% | [4]; at 1.2 µM -3% | [4]; at 3.7 µM 8% | [4]; at 11.0 µM 34% | [5]; at 1.2 µM -1% | [5]; at 3.7 µM 5% | [5]; [16] 38% | [5]; at 11.0 µM 19% | [5]; at 50.0 µM 11% | [6]; at 1.2 µM 9% | [6]; at 3.7 µM 17% | [6]; at 11.0 µM 46% | [7]; at 1.2 µM -1% | [7]; at 3.7 µM 6% | [7]; at 11.0 µM 48% | [8]; at 1.2 µM 16% | [8]; at 3.7 µM 21% | [8]; at 11.0 µM 51% | [9]; [16] 12% | [9]; at 50.0 µM 41.3% | [10]; at 1.2 µM 0% | [10]; at 3.7 µM 14% | [10]; at 11.0 µM 47%
active: [1]; at 100.0 µM 98% | [2]; at 33.0 µM 94% | [2]; at 100.0 µM 97% | [3]; [17] 84% | [4]; at 33.0 µM 95% | [4]; at 100.0 µM 98% | [5]; at 33.0 µM 72% | [5]; [17] 98% | [5]; at 100.0 µM 97% | [6]; at 33.0 µM 90% | [6]; at 100.0 µM 98% | [7]; at 33.0 µM 94% | [7]; at 100.0 µM 98% | [8]; at 33.0 µM 89% | [8]; at 100.0 µM 98% | [9]; [17] 98% | [10]; at 33.0 µM 91% | [10]; at 100.0 µM 98%

O=C1OC(c2ccc(Cl)cc2)Sc2ccccc21 (stereo not drawn)
inactive: [11]; at 1.2 µM 1% | [11]; at 3.7 µM 6% | [11]; at 11.0 µM 17% | [12]; at 1.2 µM 11% | [12]; at 3.7 µM 28% | [12]; at 11.0 µM 45% | [12]; at 33.0 µM 61% | [12]; at 100.0 µM 58% | [13]; at 1.2 µM 6% | [13]; at 3.7 µM 8% | [13]; at 11.0 µM 17% | [14]; at 1.2 µM 7% | [14]; at 3.7 µM 13% | [14]; [16] 5% | [14]; at 11.0 µM 62% | [1]; at 1.2 µM 9% | [1]; at 3.7 µM 17% | [1]; [16] -7% | [1]; at 11.0 µM 33% | [1]; [17] 35% | [2]; at 1.2 µM 7% | [2]; at 3.7 µM 11% | [2]; at 11.0 µM 25% | [3]; [16] 4% | [3]; [17] 52% | [4]; at 1.2 µM 9% | [4]; at 3.7 µM 13% | [4]; at 11.0 µM 27% | [5]; at 1.2 µM 11% | [5]; at 3.7 µM 15% | [5]; [16] 7% | [5]; at 11.0 µM 29% | [5]; [17] 46% | [6]; at 1.2 µM 6% | [6]; at 3.7 µM 6% | [6]; at 11.0 µM 31% | [7]; at 1.2 µM 6% | [7]; at 3.7 µM 12% | [7]; at 11.0 µM 27% | [8]; at 1.2 µM 2% | [8]; at 3.7 µM 11% | [8]; at 11.0 µM 37% | [9]; [16] 16% | [10]; at 1.2 µM 6% | [10]; at 3.7 µM 15% | [10]; at 11.0 µM 68%
active: [11]; at 33.0 µM 88% | [11]; at 100.0 µM 98% | [13]; at 33.0 µM 97% | [13]; at 100.0 µM 94% | [14]; at 33.0 µM 95% | [14]; [17] 88% | [14]; at 50.0 µM 83.8% | [14]; at 100.0 µM 92% | [1]; at 33.0 µM 96% | [1]; at 50.0 µM 86.5% | [1]; at 100.0 µM 98% | [2]; at 33.0 µM 98% | [2]; at 100.0 µM 98% | [3]; at 50.0 µM 85% | [4]; at 33.0 µM 97% | [4]; at 100.0 µM 97% | [5]; at 33.0 µM 96% | [5]; at 50.0 µM 93.9% | [5]; at 100.0 µM 97% | [6]; at 33.0 µM 84% | [6]; at 100.0 µM 98% | [7]; at 33.0 µM 97% | [7]; at 100.0 µM 98% | [8]; at 33.0 µM 96% | [8]; at 100.0 µM 97% | [9]; [17] 86% | [9]; at 50.0 µM 95% | [10]; at 33.0 µM 96% | [10]; at 100.0 µM 94%

COc1ccc2nc3cccc([N+](=O)[O-])c3c(NCCCO)c2c1
inactive: [11]; at 1.2 µM 15% | [11]; at 3.7 µM 62% | [12]; at 1.2 µM 9% | [12]; at 3.7 µM 35% | [13]; at 1.2 µM 12% | [13]; at 3.7 µM 51% | [4]; at 1.2 µM 6% | [4]; at 3.7 µM 43% | [5]; at 1.2 µM -9% | [5]; at 3.7 µM 14% | [5]; [16] 16% | [7]; at 1.2 µM 35%
active: [11]; at 11.0 µM 94% | [11]; at 33.0 µM 97% | [11]; at 100.0 µM 97% | [12]; at 11.0 µM 75% | [12]; at 33.0 µM 94% | [12]; at 100.0 µM 97% | [13]; at 11.0 µM 92% | [13]; at 33.0 µM 96% | [13]; at 100.0 µM 96% | [14]; at 1.2 µM 87% | [14]; at 3.7 µM 93% | [14]; [16] 95% | [14]; at 11.0 µM 95% | [14]; at 33.0 µM 97% | [14]; [17] 98% | [14]; at 50.0 µM 86.8% | [14]; at 100.0 µM 97% | [1]; at 1.2 µM 93% | [1]; at 3.7 µM 96% | [1]; [16] 97% | [1]; at 11.0 µM 98% | [1]; at 33.0 µM 98% | [1]; [17] 99% | [1]; at 50.0 µM 91% | [1]; at 100.0 µM 96% | [2]; at 1.2 µM 97% | [2]; at 3.7 µM 98% | [2]; at 11.0 µM 99% | [2]; at 33.0 µM 99% | [2]; at 100.0 µM 95% | [3]; [16] 95% | [3]; [17] 98% | [3]; at 50.0 µM 82.9% | [4]; at 11.0 µM 88% | [4]; at 33.0 µM 95% | [4]; at 100.0 µM 98% | [15]; [16] 99% | [15]; [17] 99% | [15]; at 50.0 µM 89.4% | [5]; at 11.0 µM 87% | [5]; at 33.0 µM 97% | [5]; [17] 99% | [5]; at 50.0 µM 85.2% | [5]; at 100.0 µM 99% | [7]; at 3.7 µM 80% | [7]; at 11.0 µM 94% | [7]; at 33.0 µM 97% | [7]; at 100.0 µM 97% | [8]; at 1.2 µM 93% | [8]; at 3.7 µM 95% | [8]; at 11.0 µM 97% | [8]; at 33.0 µM 98% | [8]; at 100.0 µM 97% | [9]; [16] 97% | [9]; [17] 99% | [9]; at 50.0 µM 81.8% | [10]; at 1.2 µM 96% | [10]; at 3.7 µM 96% | [10]; at 11.0 µM 96% | [10]; at 33.0 µM 96% | [10]; at 100.0 µM 97%
